PKA-R2B act = activates the human PKA-R2B holoenzyme complex; 0.079% of 340,000 active; activation, % at 11.4 µM; PKA-R2B holoenzyme dissociation, Cy5-IP20 fluorescence polarization; R2B truncated from residue 108, S112A mutant; 0% DMSO only, 100% 113 µM cGMP; P22694+P31323;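 active means activation above a cutoff set at the mean over all compounds plus 3 SD, cut at about 18% in these data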;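 further: higher means more holoenzyme dissociation and a rise in polarization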
ANO1 block = mouse TMEM16A channel inhibition, primary screen; HEK293 TMEM16A/YFP iodide influx fluorescence, ionomycin; normalized B-score (activity score, 25-100; higher = stronger inhibition) at 10 µM; 1.2% of 310,000 active; AID 588511;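 active means ratio plate-corrected score three or more library SD toward inhibition, starting fluorescence score within five deviations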;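 further: score derived from kinetic fluorescence span divided by baseline fluorescence per well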
PKA-R1A activ = activators of PKA-R1A complex | AID 504707 | PKA-R1A dissociation, Cy5-IP20 fluorescence polarization; scaled: DMSO 0%, 113 µM cGMP 100% | 0.083% of 340,000 active | activation, % at 11.4 µM;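 active means percent activation above the mean of all tested compounds plus 3 SD, cut at about 19% in these data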;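 further: higher means more PKAc released from R1A so a rise in polarization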
CHT PAM = allosteric activators of human choline transporter CHT; Q9GZV3; CHT-expressing cells, membrane potential dye, choline EC20; active compounds read high; LV-AA mutant CHT in HEK293 cells; B-score at 10 µM; 0.49% of 310,000 active;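 active means initial fluorescence not abnormally high and integrated response B-score, plate-corrected, over 3 SD above library mean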
Target sequence (Q9GZV3 whole entry, looked up): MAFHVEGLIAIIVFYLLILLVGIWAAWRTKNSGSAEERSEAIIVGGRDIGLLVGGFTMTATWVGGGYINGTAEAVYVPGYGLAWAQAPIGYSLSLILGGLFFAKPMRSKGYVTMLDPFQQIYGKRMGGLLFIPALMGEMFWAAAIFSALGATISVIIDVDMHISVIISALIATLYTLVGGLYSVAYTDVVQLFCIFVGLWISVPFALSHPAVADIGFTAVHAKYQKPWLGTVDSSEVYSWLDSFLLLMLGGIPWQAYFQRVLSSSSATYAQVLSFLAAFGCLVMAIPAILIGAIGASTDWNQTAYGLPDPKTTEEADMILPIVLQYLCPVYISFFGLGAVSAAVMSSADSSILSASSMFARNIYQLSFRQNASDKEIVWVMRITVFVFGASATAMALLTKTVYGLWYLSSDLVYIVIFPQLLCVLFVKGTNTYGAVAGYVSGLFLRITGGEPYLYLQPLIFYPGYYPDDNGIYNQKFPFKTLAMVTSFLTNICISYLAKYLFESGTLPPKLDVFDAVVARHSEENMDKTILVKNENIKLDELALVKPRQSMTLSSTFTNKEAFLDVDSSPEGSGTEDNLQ
TMEM16A act = activates or potentiates the mouse TMEM16A chloride channel | Q8BHY3 | HEK293 TMEM16A/YFP-H148Q/I152L, iodide quench fluorescence; active compounds read low | B-score at 10 µM | 0.3% of 340,000 active | AID 623877;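 active means fluorescence-ratio B-score plate-corrected deviation score at least 3 library SD below zero, with starting fluorescence score within 5 deviations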;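 further: channel opened by trigger with iodide after compound preincubation; score built on the fluorescence ratio of max minus min over baseline; more negative score means more quench and so TMEM16A activation or potentiation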
CHT inh = inhibits the human high affinity choline transporter; Q9GZV3; CHT-expressing cells, membrane potential dye, choline response; active compounds read low; B-score at 10 µM; 0.86% of 310,000 active;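 active means B-score over 3 SD under the library average, and starting fluorescence ratio not unusually high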;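 further: choline stimulus applied at its EC90 after an EC20 pre-addition; B-score computed on integrated fluorescence ratio after choline addition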
TMEM16A reconf = re-confirmation of mouse TMEM16A chloride channel inhibitors | shares compounds with ANO1 block | HEK293 TMEM16A/YFP-H148Q, iodide quench fluorescence; ionomycin added to raise cell calcium | inhibition, % at 10 µM | 39% of 2,300 active;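 active means mean duplicate percent inhibition, scaled so buffer wells are 0 and the reference blocker 100, over three buffer SD above buffer mean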
TMEM16A Ca cntr = alters calcium mobilization in TMEM16A HEK293 cells, counter-screen | shares compounds with ANO1 block | TMEM16A/YFP HEK293, Fluo4 calcium mobilization | calcium response (% of ionomycin), % at 10 µM | 2% of 2,300 active | AID 652231;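 active means duplicate-averaged calcium signal over 20% of the ionomycin maximum, relative to buffer baseline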;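 further: each well's signal is peak minus trough fluorescence divided by its pre-addition baseline; 0% = buffer wells and 100% = ionomycin wells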
Parental YFP cnt = acts in parental YFP-HEK293 cells lacking TMEM16A, counter-screen; shares compounds with ANO1 block; iodide YFP quench, ionomycin; YFP ratio F(max-min)/F0 at 10 µM; 2,300 tested, under 10 active; AID 652233;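 active means yellow fluorescent protein signal ratio exceeding the buffer control mean by over 5 SD of those controls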;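 further: ratio is mean of duplicate wells from kinetic YFP trace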
ClC-1 rat inh = blocks the rat ClC-1 voltage-dependent chloride channel; 2,300 tested, under 10 active; ratio percent, % at 10 µM; AID 652236; CHO ClC-1-YFP, iodide influx fluorescence quench; iodide control reads 0, buffer control 100; shares compounds with ANO1 block;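 active means duplicate-mean ratio percent above the mean of iodide-only control wells, which defines zero, plus 5 of their SD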;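 further: higher percent means stronger block of ClC-1 iodide influx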
Numbers without * were called inactive; i = inactive; . = not tested or not shown. Hits are enriched below; roughly 2.5% of the tested compounds scored in any of these assays.

SMILES | PKA-R2B act | ANO1 block | PKA-R1A activ | CHT PAM | TMEM16A act | CHT inh | TMEM16A reconf | TMEM16A Ca cntr | Parental YFP cnt | ClC-1 rat inh
CCCOc1ccccc1C1CC(=O)Nc2cc3c(cc21)OCCO3 (configuration not stated) | -15 | 100* | -16 | i | i | i | 26%* | i | -0.88 | -17
COc1ccccc1NC(=O)C(Sc1ccccc1)c1ccccc1 (configuration not stated) | -7 | i | -12 | i | i | i | . | . | . | .
CCOc1ccc(C(=O)C(C)OC(=O)C2CCN(c3ccc(C(F)(F)F)cn3)CC2)cc1 (configuration not stated) | -1 | 25* | 6 | i | i | i | i | i | -1.1 | -12
CCn1c(SCC(=O)Nc2ccc3c(c2)oc2ccccc23)nnc1-c1ccc(N)cc1 | -7 | 100* | -6 | i | i | i | i | i | -0.98 | -5
Cn1c(CNC(=O)CNC(=O)c2ccc(C(C)(C)C)cc2)cc(=O)n(C)c1=O | -12 | i | -11 | i | i | i | . | . | . | .
CC(=O)c1ccc(OCC(O)CN2CCN(Cc3ccccc3)CC2)cc1 (configuration not stated) | -9 | i | 7 | i | i | i | . | . | . | .
CCC(C)[C@@H](CN)NCC1(c2ccccc2)CC1 (some centres not stated) | -10 | . | -2 | . | i | . | . | . | . | .
Cc1ccc(-n2c(C)cc(C(=O)COC(=O)c3c(C)noc3C)c2C)cc1 | -2 | 100* | -3 | i | i | i | i | i | -0.97 | -16
C/C(CC1CC2=C(CC1(C)C)C(C)(C)CCC2)=N\NC(N)=S (configuration not stated) | 8 | 25* | 13 | i | i | i | i | 26%* | -1 | -5
Cc1nc2ccccc2n1CC(O)COc1ccccc1Cl (configuration not stated) | 7 | 25* | 0 | i | i | i | i | i | -0.99 | -13
CCOC(=O)C1=C(C)NC(C)=C(C(=O)OCC)C1C(=O)OCC(=O)NCc1ccc(F)cc1 | -5 | . | 11 | . | i | . | . | . | . | .
Cc1ccc2[nH]c3c(N4CCc5ccccc5C4)ncnc3c2c1 | -4 | 25* | -1 | i | i | i | 30%* | i | -0.91 | -25
Cc1ccc(N(C)S(=O)(=O)c2cc(-c3cnc(C4CC4)o3)ccc2C)cc1 | -4 | 100* | 2 | i | i | i | 20%* | i | -1.4 | -9
O=C(CN1CCCCC1)Nc1nc(-c2ccc(F)c(F)c2)cs1 | 3 | i | 2 | i | i | i | . | . | . | .
Cc1cc(C)n2nc(C(=O)N3CCCC(N4CCN(c5ccccc5C)CC4)C3)cc2n1 (configuration not stated) | -5 | . | 0 | . | i | . | . | . | . | .
Cc1ccc2nc(N3CCN(S(=O)(=O)c4ccc5c(c4)OCCO5)CC3)c(C#N)cc2c1 | 4 | i | 0 | i | i | i | . | . | . | .
O=c1cc(C(F)(F)F)[nH]c2ccc(C(F)(F)F)cc12 | 7 | 100* | 3 | i | i | i | 34%* | i | -0.95 | -15
COc1cc(C2C3=C(CC(C)(C)CC3=O)Nc3ccccc3N2C(C)=O)cc(OC)c1OC (configuration not stated) | 6 | i | 2 | i | i | i | . | . | . | .
COc1ccc2c(c1)cc(C(=O)N/N=C/c1c(O)c(C(=O)O)cc3ccccc13)n2C | 3 | i | -8 | i | i | i | i | i | -1.4 | -20
CCOC(=O)c1sc2nccc(N(C)C)c2c1N=CNOCc1c(F)cccc1Cl | -3 | 100* | -7 | i | i | i | i | i | -0.95 | -4
CCN(CC)C(=O)COc1ccc2oc(C)c(C(=O)OC(C)C)c2c1 | -1 | i | -1 | i | i | i | i | i | -1.1 | -9
Cc1nnc(SCC(=O)c2cc(C)n(-c3ccc4c(c3)OCO4)c2C)s1 | -4 | 25* | -2 | i | -6.1* | i | i | 21%* | -1.1 | -11
Fc1ccc(CCNC(=S)Nc2ccc(F)c(Cl)c2)cc1 | -7 | 100* | 8 | i | -4.7* | i | 37%* | i | -1.1 | -14
CCCOC(=O)c1ccc(NC(=O)c2cnccn2)cc1 | 3 | i | -3 | i | i | i | . | . | . | .
CCOC(=O)C1=C(CSc2nc3ccccc3s2)NC(=O)NC1c1ccc(OC)cc1 (configuration not stated) | -3 | 25* | 0 | i | i | i | i | i | -1.1 | -16
SMILES | PKA-R2B act | ANO1 block | PKA-R1A activ | CHT PAM | TMEM16A act | CHT inh | TMEM16A reconf | TMEM16A Ca cntr | Parental YFP cnt | ClC-1 rat inh
Cn1c2c(c(=O)n(C)c1=O)C(C(F)(F)F)(C(F)(F)F)N=C(c1ccc(Cl)cc1)N2 | -3 | 100* | -8 | i | i | i | 42%* | i | -1 | -32
O=C(CC1Sc2ccccc2NC1=O)OCc1cc(=O)oc2cc(O)ccc12 (configuration not stated) | -7 | 25* | -4 | i | i | i | 32%* | i | -0.7 | -22
CC1CCCCC1NC(=O)CN1c2cccc3cccc(c23)S1(=O)=O (configuration not stated) | 4 | . | -7 | . | i | . | . | . | . | .
CCN1CCN(CC(O)COC(C)C)CC1 (configuration not stated) | -7 | 25* | 2 | i | i | i | i | i | -1.2 | -14
COc1cccc(/C=C2/CN(C)CC3=C2OC(N)=C(C#N)C3c2cccc(OC)c2)c1 (configuration not stated) | -4 | i | 2 | i | i | i | i | i | -1.2 | -10
CCCn1c2ccccc2c2nnc(SCC(=O)Nc3ncccn3)nc21 | 6 | 100* | -9 | i | i | i | i | i | -1.2 | -6
CCS(=O)(=O)c1nc(S(=O)(=O)c2ccc(C)cc2)c(NCCCn2ccnc2)s1 | 14 | i | 7 | i | i | i | . | . | . | .

Screening data from PubChem BioAssay.
